PubChem BioAssay
Records with an inconclusive call do not appear. Activity calls are given as the source filed them.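 Rule for the calls, unless noted: active = efflux inhibition above 0.42, the validation set average plus 4 SD; inconclusive = no clear call, values can overlap the other calls; inactive = the rest.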

How the values were obtained:
[1] = rapamycin-like changes in RPL19A-GFP expression – cell-based, S. cerevisiae, multiplex flow cytometry, primary screen (AID 1862; in the data active = percent of DMSO control GFP below about 86%;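 note: lower values mimic rapamycin by blocking the RPL19A rise seen in DMSO cells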); conditions: S. cerevisiae RPL19A-GFP strain, flow cytometry fluorescence, 3 h; at 10 µM; stronger effect = lower value
[2] = TOR pathway GLN3 branch reporter MEP2-GFP changes – S. cerevisiae, multiplex flow cytometry, primary screen (AID 1867;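 active = GFP response, as percent of the DMSO control, above the screen-wide mean plus 3 SD, about 139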;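 note: median GFP channel fluorescence of barcode-gated MEP2-GFP cells measured by flow cytometry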); conditions: S. cerevisiae MEP2-GFP strain, 3 h, at 10 µM, stronger effect = higher value, 100% means same as DMSO wells
[3] = TOR pathway RTG branch CIT2 reporter changes – S. cerevisiae, GFP fusion, multiplex flow cytometry, primary screen (AID 1870;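 active = percent response above a set limit, the screen-wide mean plus 3 SD, cut at about 130% in these data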;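 note: barcoded CIT2-GFP strain pooled with four other GFP strains with rapamycin as positive control; median GFP fluorescence per well over plate mean of DMSO wells so 100% = DMSO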); conditions: S. cerevisiae CIT2-GFP expression, 3 h, at 10 µM, stronger effect = higher value
[4] = TOR pathway LAP4-GFP level changes – S. cerevisiae, multiplex flow cytometry, primary screen (AID 1873;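 active = GFP signal, as percent of the solvent control, above the screen mean plus 3 SD, about 149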); conditions: S. cerevisiae LAP4-GFP expression, 3 h, at 10 µM, stronger effect = higher value
[5] = yeast AGP1-GFP level changes, GLN3 branch – cell-based, multiplex flow cytometry, S. cerevisiae, primary screen (AID 1887;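 active = GFP signal above the screen-wide mean plus 3 SD, that is over about 124.5% of the solvent control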;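 note: AGP1-GFP fusion strain of S. cerevisiae within a five-strain barcoded multiplex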); conditions: 3 h, at 10 µM, stronger effect = higher value
[6] = reduced mouse 2C T cell binding to pMHC/ICAM-1 vesicles – MLPCN validation set, flow cytometry, LFA-1/ICAM-1 modulator project, pilot screen (AID 2523;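 active = response below a set limit, under 55% cells CD8-positive and vesicle-bound, and CD8 cells' 90th-percentile brightness under 279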;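 for vesicle binding response: mean PE anti-B7-1 fluorescence of CD8+ cells relative to row control; 100% = QL9-loaded vesicles with DMSO vehicle in the same plate row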); conditions: 2C mouse CD8+ T cells, at 7 µM, stronger effect = lower value; double positive events: measured here: CD8+/vesicle+ event percentage
[7] = target: Integrin beta-1 (Homo sapiens) + Integrin alpha-4 (Homo sapiens) (UniProt P13612+P05556); test: alpha4beta1 integrin LIBS antibody binding reduction – U937 cells, HUTS-21 mAb, flow cytometry, validation set, VLA-4 allosteric modulator project, pilot screen (AID 2674;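 active = inhibition above 50%, about 3 SD of the validation set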;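 note: antibody binding induced by the VLA-4 ligand LDV present at three times its Kd; 0% = LDV ligand with antibody and no compound and 100% = antibody without LDV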); conditions: HUTS-21 LIBS mAb binding, at 6.7 µM, stronger effect = higher value, binding induced by LDV ligand
[8] = calorie-restriction mimetic ROS inhibitors, yeast – validation compound set, pilot screen (AID 2706;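 active = superoxide response below 65% of plate, a cut near 3 SD across the whole screen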;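 note: yeast exposed to compound for one week at 30 degrees C before staining; 100% = mean of all compound wells on the same plate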); conditions: S. cerevisiae aging, superoxide DHE fluorescence; at 10 µM; stronger effect = lower value
[9] = target: Beta-adrenergic receptor kinase 1 (Homo sapiens) (UniProt P25098); test: GRK2 binders displacing RNA aptamer, biochemical, validation, human GRK2, bead flow cytometry (AID 488806;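 active = aptamer binding inhibition above 30%, about 3 SD of noise from non-fluorescent compounds; inactive = inhibition at or below 30%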); conditions: bead-bound GRK2, FAM-aptamer displacement, at 10 µM, stronger effect = higher value
[10] = target: Beta-2 adrenergic receptor (Homo sapiens) (UniProt P07550); test: agonist-induced loss of surface beta2AR – cell-based, FAP fluorogen, flow cytometry, validation set, pilot screen (AID 504459;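 active = percent response above 42, roughly 3 SD of non-fluorescent test compounds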;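 note: agonist-driven loss of surface beta2AR via internalization measured by FAP dye flow cytometry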); conditions: Am2.2-beta2AR cells, at 10 µM, stronger effect = higher value
[11] = target: AP-2 complex subunit beta (Homo sapiens) (UniProt P63010); test: beta-arrestin/AP2 interaction blockers – biochemical, validation set, GST-AP2 beads, flow cytometry, pilot screen (AID 504541;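 active = inhibition above 54%, about 3 SD of non-fluorescent compounds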;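 note: AP2 carries R879A mutation and is captured from E. coli lysate; bead-bound FITC arrestin peptide fluorescence measuring arrestin peptide binding to AP2; 0% = DMSO wells and 100% = excess unlabeled arrestin peptide control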); conditions: FITC arrestin peptide, at 10 µM, stronger effect = higher value, AP2 beta2 appendage fragment, R879A mutant
[12] = cytosolic pH regulators acting via V-ATPase – S. cerevisiae, pHLuorin, HTS validation (AID 504600; in the data active = response above about 15%;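 note: plate controls were DMSO for no effect and reference compound for full effect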); conditions: V-ATPase proton transport, at 10 µM, stronger effect = higher value
[13] = test system: anti-desmoglein-3 scFv antibody binding to human DSG3; test: blockers of pathogenic pemphigus antibody–desmoglein-3 binding – biochemical, validation compound set, bead-based, flow cytometry, pilot screen (AID 588368;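 active = binding below the plate cutoff, the plate median minus 3 SD, with a reading above zero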;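 note: signal is the median channel fluorescence of bead-bound GFP antibody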); conditions: Protein G beads, DSG3-Fc, scFv-GFP binding, at 10 µM, stronger effect = lower value
[14] = Nile Red efflux blockade in pump-expressing yeast – validation compound set, multiplex, phenotypic, pilot screen (AID 588506);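 note: Nile Red retained in cells so higher fluorescence means more efflux inhibition; 0 = negative control wells and 1 = enniatin B 25 µM full block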; conditions: S. cerevisiae pump-expressing triplex, Nile Red efflux flow cytometry; at 10 µM; stronger effect = higher value; the pumps come from Candida albicans
[15] = target: ATP-binding cassette sub-family B member 6 (Homo sapiens) (UniProt Q9NP58); test: blockers of ABCB6-driven porphyrin uptake – K562-ABCB6 cells, flow cytometry, validation set, pilot screen (AID 588550;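 active = inhibition above the screen-wide mean plus 3 SD, about 51%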;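 note: 0% = DMSO wells and 100% = benzethonium chloride 70 µM positive control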); conditions: K562-ABCB6 porphyrin accumulation, 1 h, at 10 µM, stronger effect = higher value
[16] = AML differentiation inducers, ER-HoxA9 marrow cells – cell-based, GFP/MAC1 double positive, flow cytometry, validation set, primary screen (AID 588685;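 active = differentiation response of at least 50%, scaled between solvent and reference control, from cells with both markers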;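 note: compound exposure lasts four days before antibody staining and flow analysis; 0% = DMSO wells and 100% = 5 µM fulvestrant positive control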); conditions: stronger effect = higher value, normalized: vehicle 0, fulvestrant 100

Chain of Beta-2 adrenergic receptor (Homo sapiens) (P07550 whole entry, looked up): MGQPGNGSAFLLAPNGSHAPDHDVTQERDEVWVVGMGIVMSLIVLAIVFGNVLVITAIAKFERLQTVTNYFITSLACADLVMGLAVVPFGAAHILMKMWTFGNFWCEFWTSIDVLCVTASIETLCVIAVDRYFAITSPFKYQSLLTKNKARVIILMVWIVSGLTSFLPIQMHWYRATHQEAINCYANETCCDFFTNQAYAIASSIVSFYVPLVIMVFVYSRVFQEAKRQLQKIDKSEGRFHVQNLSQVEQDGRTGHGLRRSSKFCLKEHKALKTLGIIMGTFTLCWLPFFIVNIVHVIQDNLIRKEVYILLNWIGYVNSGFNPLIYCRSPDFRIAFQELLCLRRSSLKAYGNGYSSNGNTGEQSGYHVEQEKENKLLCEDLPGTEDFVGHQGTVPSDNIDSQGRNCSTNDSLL
Chain of AP-2 complex subunit beta (Homo sapiens) (P63010 whole entry, looked up, the tested form may be a part, one chain of several): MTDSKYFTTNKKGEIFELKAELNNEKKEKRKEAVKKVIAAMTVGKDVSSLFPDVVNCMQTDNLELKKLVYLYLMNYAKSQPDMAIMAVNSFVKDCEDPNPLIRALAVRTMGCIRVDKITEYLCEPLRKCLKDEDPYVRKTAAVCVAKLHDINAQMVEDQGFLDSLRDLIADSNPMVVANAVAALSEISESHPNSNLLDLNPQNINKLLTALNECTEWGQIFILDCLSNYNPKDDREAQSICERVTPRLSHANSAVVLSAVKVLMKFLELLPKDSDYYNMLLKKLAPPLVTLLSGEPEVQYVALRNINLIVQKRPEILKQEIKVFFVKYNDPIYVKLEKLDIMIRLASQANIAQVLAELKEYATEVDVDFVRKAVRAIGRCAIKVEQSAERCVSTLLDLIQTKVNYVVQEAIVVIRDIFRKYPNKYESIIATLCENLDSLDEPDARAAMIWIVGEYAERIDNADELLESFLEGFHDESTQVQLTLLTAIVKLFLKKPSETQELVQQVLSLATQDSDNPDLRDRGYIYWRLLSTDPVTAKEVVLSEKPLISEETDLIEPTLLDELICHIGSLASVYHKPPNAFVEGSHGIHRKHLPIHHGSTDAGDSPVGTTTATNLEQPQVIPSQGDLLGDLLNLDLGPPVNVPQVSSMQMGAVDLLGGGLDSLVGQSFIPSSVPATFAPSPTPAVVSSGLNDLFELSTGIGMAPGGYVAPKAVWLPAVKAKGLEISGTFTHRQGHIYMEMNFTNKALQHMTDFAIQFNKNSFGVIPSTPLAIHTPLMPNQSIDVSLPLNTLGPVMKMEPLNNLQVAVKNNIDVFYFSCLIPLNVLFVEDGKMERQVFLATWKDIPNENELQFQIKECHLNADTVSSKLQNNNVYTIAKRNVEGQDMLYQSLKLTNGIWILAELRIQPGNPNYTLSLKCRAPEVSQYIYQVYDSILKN
Chain of Integrin beta-1 (Homo sapiens) + Integrin alpha-4 (Homo sapiens) (P05556 whole entry, looked up): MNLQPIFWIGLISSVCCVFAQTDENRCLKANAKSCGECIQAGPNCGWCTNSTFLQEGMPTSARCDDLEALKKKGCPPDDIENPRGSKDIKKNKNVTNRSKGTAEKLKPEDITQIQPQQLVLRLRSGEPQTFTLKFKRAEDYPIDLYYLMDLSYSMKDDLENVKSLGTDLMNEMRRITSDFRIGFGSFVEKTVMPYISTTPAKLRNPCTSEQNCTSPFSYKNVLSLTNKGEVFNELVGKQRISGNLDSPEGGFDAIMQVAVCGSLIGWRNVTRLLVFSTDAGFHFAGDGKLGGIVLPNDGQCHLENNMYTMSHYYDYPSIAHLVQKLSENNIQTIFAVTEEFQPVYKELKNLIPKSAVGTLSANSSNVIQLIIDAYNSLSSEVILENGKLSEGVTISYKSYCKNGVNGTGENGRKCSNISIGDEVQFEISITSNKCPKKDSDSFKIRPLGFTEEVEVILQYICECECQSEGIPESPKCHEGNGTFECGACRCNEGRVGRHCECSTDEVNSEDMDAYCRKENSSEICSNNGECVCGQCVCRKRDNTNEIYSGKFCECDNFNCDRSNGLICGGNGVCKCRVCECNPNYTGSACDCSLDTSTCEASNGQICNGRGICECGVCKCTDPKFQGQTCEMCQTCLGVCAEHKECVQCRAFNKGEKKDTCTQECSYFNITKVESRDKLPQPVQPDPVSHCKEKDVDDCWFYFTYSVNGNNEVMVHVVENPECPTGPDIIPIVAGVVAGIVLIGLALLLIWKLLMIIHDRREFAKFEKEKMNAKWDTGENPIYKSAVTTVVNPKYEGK
Chain of Integrin beta-1 (Homo sapiens) + Integrin alpha-4 (Homo sapiens) (P13612 whole entry, looked up): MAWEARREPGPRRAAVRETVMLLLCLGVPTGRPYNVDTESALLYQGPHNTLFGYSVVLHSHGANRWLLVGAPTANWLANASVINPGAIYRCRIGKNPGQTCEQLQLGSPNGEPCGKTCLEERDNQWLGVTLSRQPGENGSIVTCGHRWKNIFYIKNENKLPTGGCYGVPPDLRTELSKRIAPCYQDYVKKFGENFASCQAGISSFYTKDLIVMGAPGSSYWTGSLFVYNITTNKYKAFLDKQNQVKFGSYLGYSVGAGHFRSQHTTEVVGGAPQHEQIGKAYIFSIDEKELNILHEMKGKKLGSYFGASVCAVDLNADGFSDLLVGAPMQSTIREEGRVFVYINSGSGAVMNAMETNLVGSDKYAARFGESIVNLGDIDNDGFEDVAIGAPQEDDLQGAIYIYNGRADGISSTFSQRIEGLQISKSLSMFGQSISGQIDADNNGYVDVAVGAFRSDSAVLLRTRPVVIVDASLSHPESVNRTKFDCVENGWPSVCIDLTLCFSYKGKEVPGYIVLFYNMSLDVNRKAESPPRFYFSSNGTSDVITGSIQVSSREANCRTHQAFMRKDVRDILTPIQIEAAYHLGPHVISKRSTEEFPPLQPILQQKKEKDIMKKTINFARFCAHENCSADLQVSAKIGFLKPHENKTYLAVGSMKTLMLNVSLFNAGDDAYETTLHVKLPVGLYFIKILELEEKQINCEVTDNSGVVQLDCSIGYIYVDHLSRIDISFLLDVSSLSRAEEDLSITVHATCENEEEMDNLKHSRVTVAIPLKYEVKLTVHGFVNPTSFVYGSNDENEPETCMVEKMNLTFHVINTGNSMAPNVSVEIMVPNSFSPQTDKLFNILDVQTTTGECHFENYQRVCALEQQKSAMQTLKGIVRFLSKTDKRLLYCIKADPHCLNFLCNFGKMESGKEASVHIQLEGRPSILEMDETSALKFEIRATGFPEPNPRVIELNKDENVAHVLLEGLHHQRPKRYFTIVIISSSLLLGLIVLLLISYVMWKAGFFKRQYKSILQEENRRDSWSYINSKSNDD
Chain of ATP-binding cassette sub-family B member 6 (Homo sapiens) (Q9NP58 whole entry, looked up): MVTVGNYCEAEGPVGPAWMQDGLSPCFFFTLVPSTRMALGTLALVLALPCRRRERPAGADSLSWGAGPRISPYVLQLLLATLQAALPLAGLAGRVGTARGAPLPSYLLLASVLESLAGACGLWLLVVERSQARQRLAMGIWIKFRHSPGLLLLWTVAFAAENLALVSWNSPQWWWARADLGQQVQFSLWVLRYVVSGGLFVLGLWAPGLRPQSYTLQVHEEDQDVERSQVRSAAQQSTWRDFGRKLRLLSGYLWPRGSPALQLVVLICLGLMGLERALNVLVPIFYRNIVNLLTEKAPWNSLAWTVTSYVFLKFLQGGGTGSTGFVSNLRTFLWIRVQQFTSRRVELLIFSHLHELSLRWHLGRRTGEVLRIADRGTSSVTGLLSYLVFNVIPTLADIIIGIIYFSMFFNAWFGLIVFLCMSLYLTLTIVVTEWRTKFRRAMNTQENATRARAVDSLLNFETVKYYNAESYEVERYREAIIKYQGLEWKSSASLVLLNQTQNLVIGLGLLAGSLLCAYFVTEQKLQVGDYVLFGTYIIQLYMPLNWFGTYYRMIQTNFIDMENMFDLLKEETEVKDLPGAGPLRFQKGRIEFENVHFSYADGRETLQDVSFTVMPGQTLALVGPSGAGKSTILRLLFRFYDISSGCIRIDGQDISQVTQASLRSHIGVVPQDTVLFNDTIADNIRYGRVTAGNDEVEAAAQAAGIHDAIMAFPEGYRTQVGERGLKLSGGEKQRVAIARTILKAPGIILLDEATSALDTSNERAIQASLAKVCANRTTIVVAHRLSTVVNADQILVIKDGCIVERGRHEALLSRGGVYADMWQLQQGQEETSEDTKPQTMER
Chain of Beta-adrenergic receptor kinase 1 (Homo sapiens) (P25098 whole entry, looked up): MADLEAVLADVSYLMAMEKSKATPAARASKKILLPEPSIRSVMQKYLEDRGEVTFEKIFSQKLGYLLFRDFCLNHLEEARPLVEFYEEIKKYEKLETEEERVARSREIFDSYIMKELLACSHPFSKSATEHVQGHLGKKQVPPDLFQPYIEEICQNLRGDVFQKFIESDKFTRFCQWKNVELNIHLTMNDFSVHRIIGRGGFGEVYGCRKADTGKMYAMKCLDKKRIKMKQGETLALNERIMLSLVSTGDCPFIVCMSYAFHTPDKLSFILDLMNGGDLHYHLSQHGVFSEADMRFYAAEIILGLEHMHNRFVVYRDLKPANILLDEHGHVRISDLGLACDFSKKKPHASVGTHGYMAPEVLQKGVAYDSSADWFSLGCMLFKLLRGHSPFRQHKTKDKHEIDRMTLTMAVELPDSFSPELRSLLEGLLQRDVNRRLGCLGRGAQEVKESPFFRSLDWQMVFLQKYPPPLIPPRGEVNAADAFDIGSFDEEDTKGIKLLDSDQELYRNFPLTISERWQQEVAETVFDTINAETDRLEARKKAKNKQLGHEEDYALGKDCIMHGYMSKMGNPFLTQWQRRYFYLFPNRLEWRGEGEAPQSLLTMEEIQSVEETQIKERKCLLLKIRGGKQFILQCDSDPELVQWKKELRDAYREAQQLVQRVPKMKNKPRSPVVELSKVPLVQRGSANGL

SMILES | percent of DMSO control GFP [1] | GFP response vs DMSO [2] | percent response of DMSO control [3] | GFP response vs DMSO [4] | GFP response, % of DMSO [5] | double positive events [6] | vesicle binding response [6] | inhibition [7] | superoxide response (% of plate) [8] | aptamer binding inhibition [9] | response [10] | inhibition [11] | response [12] | binding (% of control) [13] | efflux inhibition (fraction of control) [14] | inhibition [15] | differentiation response [16]
O=C(O)c1ccccc1Nc1cccc(C(F)(F)F)c1 | 95% (inactive) | 103% (inactive) | 88.2% (inactive) | 93.1% (inactive) | 82.4% (inactive) | 74% | 7820% (inactive) | -15.4% (inactive) | 98.3% (inactive) | 2% (inactive) | -9.88% (inactive) | -15.2% (inactive) | 1.34% (inactive) | 98.2% (inactive) | -0.24 (inactive) | 112% (active) | 18.4% (inactive)
COc1ccc2[nH]c(=O)c(CNC3CCCCC3)cc2c1 | 102% (inactive) | 103% (inactive) | 106% (inactive) | 98% (inactive) | 99.9% (inactive) | 63.6% | 244% (inactive) | 11% (inactive) | 106% (inactive) | 2% (inactive) | -1.53% (inactive) | -0.94% (inactive) | 1.21% (inactive) | 95.5% (inactive) | -0.01 (inactive) | -1% (inactive) | 0.24% (inactive)
CN1CC2CCCC3(C1)C(=O)NC1(CCCCC1)N=C23 (stereo not drawn) | 105% (inactive) | 105% (inactive) | 111% (inactive) | 97.3% (inactive) | 107% (inactive) | 58.9% | 281% (inactive) | 3.7% (inactive) | 103% (inactive) | 1% (inactive) | -7.22% (inactive) | -5.67% (inactive) | 3.54% (inactive) | 99% (inactive) | -0.26 (inactive) | 1% (inactive) | -6.6% (inactive)
CC(=O)CC(c1ccc([N+](=O)[O-])cc1)c1c(O)c2ccccc2oc1=O (stereo not drawn) | 107% (inactive) | 105% (inactive) | 105% (inactive) | 118% (inactive) | 114% (inactive) | 60.4% | 115% (inactive) | -5.11% (inactive) | 105% (inactive) | -1% (inactive) | -6.11% (inactive) | 1.39% (inactive) | 1.39% (inactive) | 99% (inactive) | 0.4 (inactive) | 2% (inactive) | -11.9% (inactive)
CC(=O)C1=C(O)C(=O)N(Cc2cccnc2)C1c1ccc(C(C)C)cc1 (stereo not drawn) | 97.5% (inactive) | 109% (inactive) | 100% (inactive) | 113% (inactive) | 104% (inactive) | 59.9% | 152% (inactive) | -6.23% (inactive) | 84.1% (inactive) | -1% (inactive) | -27.3% (inactive) | 5.98% (inactive) | 2.79% (inactive) | 102% (inactive) | 0.08 (inactive) | 1% (inactive) | -5.97% (inactive)
CSc1ccc(/C=N/N2CCN(Cc3ccc(C)cc3C)CC2)cc1 | 100% (inactive) | 99.7% (inactive) | 110% (inactive) | 97% (inactive) | 96.3% (inactive) | 61.9% | 118% (inactive) | -5.11% (inactive) | 97.2% (inactive) | -2% (inactive) | 6.9% (inactive) | 7.81% (inactive) | 4.06% (inactive) | 103% (inactive) | 0.22 (inactive) | 25% (inactive) | 11.5% (inactive)
CCNC(=O)c1c(N)sc2c1CCCCC2 | 103% (inactive) | 96.3% (inactive) | 101% (inactive) | 90.5% (inactive) | 94.9% (inactive) | 63.8% | 262% (inactive) | -27.7% (inactive) | 101% (inactive) | 1% (inactive) | 33.6% (inactive) | 9.58% (inactive) | -1.51% (inactive) | 95.3% (inactive) | 0.12 (inactive) | 2% (inactive) | 7.2% (inactive)
COc1ccc(C(CC(=O)N2CCOCC2)C(C)C)cc1 (stereo not drawn) | 100% (inactive) | 99.6% (inactive) | 101% (inactive) | 118% (inactive) | 106% (inactive) | 55.7% | 56.1% (inactive) | 2.3% (inactive) | 77.9% (inactive) | 3% (inactive) | -9.06% (inactive) | -2.4% (inactive) | 1.44% (inactive) | 95.3% (inactive) | -0.06 (inactive) | 7% (inactive) | -18.4% (inactive)
CC(=O)Nc1ccc(CN2CCN(C3CCCCC3)C(CCO)C2)cc1 (stereo not drawn) | 102% (inactive) | 104% (inactive) | 101% (inactive) | 114% (inactive) | 120% (inactive) | 62.8% | 172% (inactive) | -0.27% (inactive) | 102% (inactive) | 0% (inactive) | -18.9% (inactive) | -3.58% (inactive) | -1.9% (inactive) | 111% (inactive) | 0.12 (inactive) | 2% (inactive) | -10.9% (inactive)
